ClpP mod: qHTS Assay for Activators of ClpP; purified B. subtilis ClpP, FRET peptide cleavage, 20 min; Potency, µM (highest dose often 57.5 µM), for the others: at the highest dose activity change, negative = active; 340,000 tested, 1.9% active; AID 651965, 2013; active = well fitted falling curve with a large enough effect; inconclusive = small, poorly fitted or top-dose-only effect; inactive = no such curve, though single readings can be large or run the other way; note: the source files actives as falling curves though it sought activators and does not explain the sign; nearly all actives have a fitted effect of over 65% in size
Target sequence (P80244 whole entry, looked up): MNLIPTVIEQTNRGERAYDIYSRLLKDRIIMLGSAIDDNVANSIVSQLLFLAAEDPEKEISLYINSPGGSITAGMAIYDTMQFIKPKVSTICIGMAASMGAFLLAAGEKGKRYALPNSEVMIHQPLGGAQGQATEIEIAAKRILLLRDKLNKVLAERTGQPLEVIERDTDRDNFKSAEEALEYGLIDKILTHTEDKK
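Purified B. subtilis ClpP, 10 microg/mL final in Tris/HCl pH8 with KCl, BSA, glycerol and Tween-20, cleaved an Abz/nitrotyrosine-quenched decapeptide. Fluorescence (ex 320, em 430) was read at 0 and 20 min at room temperature. Delta was normalized to 5.8 microM ADEP and DMSO/no-enzyme controls.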
DT40 TDP1 CPT: DT40-hTDP1 cell growth loss with CPT; chicken DT40 Tdp1-/-;hTDP1 cells + 20 nM CPT, ATP luminescence, 48 h; Potency, µM (top dose mostly 46.2 µM), for inactives: at the highest dose activity change, negative = growth inhibition, most hits filed as inhibitors; 420,000 tested, 12% active; AID 686979; note: % is set by controls: 0 for no effect and ±100 for the full control effect; nearly all actives have a fitted effect of over 55% in size
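Chicken DT40 Tdp1-/- cells complemented with human TDP1, 400 cells/well, exposed to compounds plus 20 nM camptothecin for at least 48 h at 37 C; viability read as ATP content by CellTiter-Glo luminescence.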
TDP1 cell noCPT: qHTS for Inhibitors of human tyrosyl-DNA phosphodiesterase 1 (TDP1): qHTS in cells in absence of CPT; DT40 Tdp1-/- hTDP1 cells, no CPT, ATP luminescence, 48 h; Potency, µM (highest dose often 46.2 µM), for the others: at the highest dose activity change, negative = growth inhibition, usual class: inhibitors; 420,000 tested, 15% active; note: % is set by controls: 0 for no effect and ±100 for the full control effect; nearly all actives have a fitted effect of over 55% in size
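Readout: luminescence from CellTiter-Glo after 30 min in the dark at RT. Cells: DT40 Tdp1-/- with stable hTDP1, 400/well. Exposure: compounds alone, ≥48 hr, 37 °C.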
TDP1 inh: blocks human tyrosyl-DNA phosphodiesterase 1 | Potency, µM (highest dose often 130 µM), for inactives: at the highest dose activity change, negative = inhibition, actives largely listed as inhibitors | recombinant TDP1, AlphaScreen DNA substrate cleavage | 350,000 tested, 0.28% active | AID 485290 | Q9NUW8; note: % is set by controls: 0 for no effect and ±100 for the full control effect; nearly all actives have a fitted effect of over 40% in size
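Signal: AlphaScreen proximity between streptavidin donor and anti-FITC acceptor beads on intact substrate. Reaction: Tdp1 1 nM, substrate 15 nM final, 5 min RT after 15 min compound preincubation.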
* hit, by the source's call; ? = inconclusive; . = no result shown; [ ] = dose if it differs, or a comment. Rows were chosen to be rich in hits. Some 17% of all compounds tested hit in one or more screens of this group. Unless noted, calls come from the whole dose curve; as a rule, active = well fitted curve in the direction sought with a large enough effect; inconclusive = small, poorly fitted or top-dose-only effect, or another doubt; inactive = no such curve, though single readings can be large; an effect the other way counts as inactive or inconclusive. Potency is the fitted concentration of half-maximal effect.

SMILES | ClpP mod | DT40 TDP1 CPT | TDP1 cell noCPT | TDP1 inh
CCO[C@@H]1OC(C(=O)NC2CC2)=C[C@H](c2ccccc2)[C@H]1CCCO | 0.3% | -7.0% | -0.7% | 3.8%
O=C(CSc1nncs1)Nc1ccc(N2CCCCC2)cc1 | -0.7% | ? | 16.4µM* | 2.9%
COc1ccc(N2CCN(C(=O)C(=O)c3cn(CC(=O)N4CCCC4)c4ccccc34)CC2)cc1 | 1.1% | 20.6µM* | ? | .
COc1ccc(S(=O)(=O)N2CCC(C(=O)NCCC(=O)NCc3cccnc3)CC2)cc1 | -3.5% | -1.7% | ? | .
Cc1cccc(C(=O)Nc2c(C#N)c(C)c(C)n2Cc2ccccc2)c1 | -1.2% | ? | 16.4µM* | 6.2%
Cc1cccc(OCC(O)CN2CCNCC2)c1 (stereo not drawn) | . | -22.4% | 9.0% | 6.8%
COC(=O)C1=C[C@@H](C(=O)OC)C2C3=C(C(=O)[C@]2(CC(C)C)NC(=O)c2ccccc2)[C@H](C)n2c(=O)n(-c4ccccc4)c(=O)n2[C@@H]3C1 (stereo partly drawn) | . | . | . | -11.5%
CCOc1ccc(OCCC(=O)OCC(=O)N2CCN(S(=O)(=O)c3ccc(Cl)cc3)CC2)cc1 | -0.4% | ? | 23.1µM* | 25.1µM*
Cc1nn(-c2ccccc2)c(NC(=O)c2cccs2)c(-c2ccccc2Cl)c1=O | -1.4% | 2.9% | -1.6% | 4.1%
Nc1nc(-c2nc3ccccc3[nH]2)cs1 | ? | 23.1µM* | ? | 4.4%
CC(OC(=O)/C=C/c1ccco1)C(=O)Nc1cccc([N+](=O)[O-])c1 (stereo not drawn) | 0.9% | 18.4µM* | 18.4µM* | .
[O-]/C(=C(\C(=S)Nc1cccc2ccccc12)[n+]1ccccc1)c1ccc(Cl)s1 | -29.3% | ? | 18.4µM* | -1.8%
Cn1c(CCC(N)=O)nnc1SCC(=O)Nc1ccccc1C(=O)NC1CC1 | -4.5% | -3.9% | 18.1% | -6.0%
N#CCC(=O)Nc1ccc(C(=O)NCC(c2ccco2)N2CCCCC2)cc1 (stereo not drawn) | . | 18.3% | -0.1% | 2.6%
COc1ccccc1C(=O)Nc1c(C(=O)N(CCN(C)C)Cc2ccco2)oc2ccccc12 | -5.9% | 9.2µM* | 11.6µM* | 8.6%
COc1ccc(C(=O)NC2CC2)cc1OC1CCN(Cc2ccc(NC(C)=O)cc2)CC1 | -0.1% | 8.7% | 19.4% | .
O=c1cc(-c2cc3ccccc3o2)c2cc(O)ccc2o1 | 2.8% | -47.1% | ? | 50.1µM*
O=C(COc1cccc(NC(=O)c2ccco2)c1)c1ccc(F)cc1 | 0.9% | ? | 20.6µM* | 2.3%
O=C(c1cnc2ccc3ccccc3c2c1)c1cc(F)ccc1O | 6.7% | 7.31µM* | ? | .
CC(C)CNC(=O)C1(C)CCN1C(=O)c1ccc(C(C)(C)C)cc1 (stereo not drawn) | 1.9% | 10.3µM* | 8.2µM* | .
Cc1oc(-c2cccc(Cl)c2)nc1CN1CCCC(C(=O)NCCc2ccc(Cl)cc2)C1 (stereo not drawn) | -4.7% | ? | ? | 5.8%
COc1ccccc1N(CC(=O)NCCSCc1ccc(C)cc1)S(=O)(=O)c1ccccc1 | -3.1% | ? | ? | 2.1%
Cc1c(C)n(Cc2ccccc2)c2ccc(C(=O)NC(C)c3ccccc3)cc12 (stereo not drawn) | ? | 16.4µM* | 16.4µM* | 7.9%
CC(NC(=O)C1=CC=CN2CCS(=O)(=O)N=C12)c1ccc(Cl)cc1Cl (stereo not drawn) | 25.1µM* | -25.8% | ? | 0.2%[56.1 µM]
CCC1=C(OC(=O)N(CC)CC)N2C(=O)OC(=NCC(=O)OC)[C@]2(Cc2ccccc2)[C@H]2C1=CC[C@H]1C(=O)N(C)C(=O)[C@H]12 | 1.2% | -23.5% | -19.2% | 2.7%
SMILES | ClpP mod | DT40 TDP1 CPT | TDP1 cell noCPT | TDP1 inh
Cc1c(C(=O)Nc2cccc(F)c2)oc2c1-c1nn(Cc3c(F)cccc3Cl)cc1CC2 | -5.9% | ? | ? | 3.9%
CCCN(CCC)c1nc(N)nc(C#N)n1 | -0.6% | ? | 17.8µM* | 0.7%
Cc1cccc(NC2=CC(=O)CC(C)(C)C2)c1C | 0.3% | 7.4% | 9.1% | -1.2%
COc1ccc(S(=O)(=O)N2CCN(C(=O)c3ccc4ccccc4n3)CC2)cc1 | -2.2% | ? | -5.8% | 2.3%
CC(C)CC(C(=O)NCC1CCN(Cc2ccc(F)cc2)CC1)N1Cc2ccccc2C1=O (stereo not drawn) | 0.8% | 23.1µM* | 20.6µM* | 5.0%
COC(=O)c1ccc(N2C(c3cc(OC)cc(OC)c3)=Cc3ccc(-c4cnc(OC)nc4)cc3C2CC(=O)C2CC2)cc1 (stereo not drawn) | 5.3% | -21.1% | -28.8% | .
CC(C)CN1CCC2(CC1)CCN(S(=O)(=O)c1ccccc1)CC2 | . | ? | 23.1µM* | .
O=C(NC1=NCCS1)c1ccc(Cl)c(S(=O)(=O)N2CCc3ccccc32)c1 | 0.4% | ? | ? | 5.0%
CN(Cc1cccs1)C(=O)c1ccc(S(=O)(=O)N2CCCCC2)cc1 | -0.4% | ? | ? | 8.4%
CCc1ccc(NC(=O)C(=O)NCC(c2cccnc2)N2CCN(c3ccc(F)cc3)CC2)cc1 (stereo not drawn) | 2.7% | ? | 3.66µM* | 1.3%
FC(F)(F)c1ccc(C2[C@H]3CN(Cc4ccc(-c5ccccc5)cc4)[C@H](c4ccccc4)C34CC2(c2ccccc2)C4)cc1 (stereo partly drawn) | -0.5% | ? | ? | 8.1%
Cc1ccn2c(Nc3ccccc3C)c(-c3ccccn3)nc2c1 | -0.9% | 16.4µM* | 2.91µM* | 12.3%
CCCCNC(=O)O[C@@H]1C[C@@H]2CCN3C(=O)CCC[C@H]([C@H]1CC)[C@H]23 | 1.9% | 14.1µM* | 10µM* | .
COc1ccccc1NC(=O)c1ccc(S(=O)(=O)N(C)c2ccccc2)cc1 | -3.1% | 2.5% | ? | -0.3%
Cc1cccc(/C=N/n2c(C)nc3ccccc3c2=O)c1 | 0.9% | -7.4% | ? | .
Cc1ccc(Cl)cc1-n1ncc2c(N3CCN(Cc4ccccc4)CC3)ncnc21 | -1.3% | 2.59µM* | 2.31µM* | 2.6%
COc1cc(CN2CCCC(C(=O)Nc3cccc(-n4cccn4)c3)C2)ccc1F (stereo not drawn) | 2.4% | ? | 25.9µM* | 3.8%
O=C(Nc1scc(-c2ccc(Br)cc2)c1C(=O)O)c1ccccc1F | . | ? | 16.4µM* | .
O=C(c1ccc(S(=O)(=O)Nc2ccccc2)cc1)N1CCCC(C(F)(F)F)C1 (stereo not drawn) | -1.8% | ? | ? | 4.1%
c1ccc(-c2csc3ncnc(NCC4COc5ccccc5O4)c23)cc1 (stereo not drawn) | 0.5% | 0.731µM* | 0.92µM* | -1.9%
COc1cc(F)c(S(=O)(=O)N2CCN(S(=O)(=O)c3cccc(N)c3)CC2)c(F)c1 | . | . | . | 1.5%
COc1ccc(CCN2C(=S)N(c3ccc(Cl)cc3)C(=O)C2CC(N)=O)cc1OC (stereo not drawn) | -0.8% | 14.6µM* | 16.4µM* | -7.7%
CCC(=O)Nc1nc2ccccc2n1CCN(CC)CC | -0.4% | 29.1µM* | -3.6% | 1.0%
CCC(c1nnnn1CCOC)N1CCN(c2cccc(C(F)(F)F)c2)CC1 (stereo not drawn) | -1.7% | ? | ? | 0.0%

From PubChem BioAssay
